# L major viab – Leishmania major promastigote growth inhibition, primary screen; Leishmania major promastigotes, resazurin fluorescence viability; inhibition, % at 10 µM; 9% of 200,000 active; AID 1063, 2008; in the data active = inhibition above about 50%;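 also: promastigotes grown with compound for 44 hours at 28 °C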
# HCT116 bCat-KO – primary screen for growth suppressors in beta-catenin knockout HCT116 cells (colon tumor, human). HCT116 beta-catenin knockout viability, CellTiter-Glo, 60 h; stronger effect = lower value. viability, % at 10 µM. 1.5% of 140,000 active. AID 818, 2007;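 active = viability at or under a set limit, the compound median less 4 SD, cut at about 6% in these data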;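 also: 0% = Hyamine 1622 control at 20 µM and 100% = untreated cell control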
# Insulin prom inh – inhibitors of insulin promoter-driven GFP, primary screen, imaging, TRM-6 cells (human fetal islet line), eGFP reporter, cell count | reporter expression induced with tamoxifen | inhibition, % at 2 µM | 0.9% of 130,000 active | AID 1273, 2008;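 active = inhibition above the mean plus 3 SD, with well images judged a real hit on visual review, cut at about 60% in these data, passing the limit was not always enough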
# Ins promoter up – insulin promoter activators in MIN6 cells, imaging, high-content screening, mouse beta cells; MIN6 insulin promoter-GFP reporter; stronger effect = higher value; z-score at 5 µM; 0.3% of 190,000 active;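 active = z-score above 3 at 5 µM with at least 500 cells counted in the well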
# PTEN del growth – growth suppression of PTEN-null HCT116, primary screen, cell-based, CellTiter-Glo; HCT116 PTEN-null viability, 60 h; stronger effect = lower value; viability, % at 10 µM; 1.2% of 140,000 active; AID 827, 2007;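 active = viability at or below a set limit, 4 SD under the median of all tested compounds, cut at about 3.7% in these data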;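 also: PTEN knockout HCT116 line with beta catenin targeted HCT116 as companion control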
# Autophagy HCS – autophagy modulators in MEF cells, primary screen, imaging, high-content, MEF GFP-LC3. MEF GFP-LC3 puncta imaging; test concentration mostly 10 µM. calls only at 10 µM (by protocol). 0.98% of 190,000 active;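 active = percentage of spot-positive cells more than 3 SD above its plate mean, without a fluorescence outlier flag or 80% toxicity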;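 also: spot-positive cell cutoff set from DMSO-treated cells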
# Starred values were filed as active, the others as inactive; i = inactive; ? = inconclusive; . = no result given; + = active, no number. In the library only some 9.6% were active in any assay of this set; here they are far more common.
SMILES,L major viab,HCT116 bCat-KO,Insulin prom inh,Ins promoter up,PTEN del growth,Autophagy HCS
CCSc1nnc(N2C(=O)CC(c3ccsc3)C3=C2CC(C)(C)CC3=O)s1 (stereo unspecified),67*,97,.,-1.5,86,.
CCOC(=O)c1cnc2c(N=Nc3ccccc3)c(N)nn2c1N,68*,86,.,-0.22,95,i
CC(C)CCn1nnnc1C(c1ccccc1F)N1CCC(C(N)=O)CC1 (stereo unspecified),-8,95,.,-0.01,98,i
CCN(CC)S(=O)(=O)c1ccc(C)c(NC(=S)Nc2cccc(S(=O)(=O)N3CCCCCC3)c2)c1,92*,52,-68,-0.37,46,i
O=C(c1cn(-c2ccccc2)nc1-c1ccc(F)cc1)N1CCCCC1,81*,102,-49,0.53,80,i
Clc1ccc2c(c1)C(N1CCNCC1)=Nc1ccccc1O2,23,71,-55,.,63,i
O=C1NC(=S)N(c2cccc(Cl)c2)C12CCCCC2,52*,96,-26,-0.02,98,i
O=C(CSc1n[nH]c(-c2ccccc2Br)n1)NC(=O)NCc1ccco1,0,96,31,-0.87,99,i
CCCCN1CCc2c1nc1ccc(Br)cc1c2N,101*,8,87*,.,6,i
c1cc(N2CCCC2)ccc1C(c1nnnn1C1CCCCC1)N1CCOCC1 (stereo unspecified),88*,75,-3,0.28,78,i
CCOc1ccccc1OCCn1ncc2ccc(OC)c(OC)c2c1=O,5,91,50,-0.49,95,i
COCCNC(=S)N/N=C/c1ccc(N2CCOCC2)cc1,49,66,-20,0.93,67,i
c1ccc(COc2ccc(OCCOCCn3cncn3)cc2)cc1,-10,91,49,-0.36,91,i
COc1ccc(Cl)cc1NC(=O)C(C)N1CCN(C/C=C/c2ccccc2)CC1 (stereo unspecified),62*,84,13,.,77,i
Nc1c(C(=O)C2CC2)sc2nc(-c3cccs3)cc(C(F)(F)F)c12,-3,34,-186,.,25,?
CC(=O)N1CCN(c2ccc(Nc3ncnc4c3oc3ccccc34)cc2)CC1,62*,40,.,.,33,i
O=C(c1cnn2c(C(F)(F)F)cc(-c3ccc(Br)cc3)nc12)N1CCOCC1,38,98,36,0.29,91,i
c1ccc(C(c2nnnn2Cc2ccco2)N2CCN(c3nc4ccccc4s3)CC2)cc1 (stereo unspecified),98*,59,16,-1.8,66,i
CC(=O)Nc1ccc(C(=O)N/N=C/c2ccccc2OCc2ccccc2)cc1,-1,.,.,-0.4,.,i
CC(C)Cc1ccc(C(C)C(=O)O)cc1 (stereo unspecified),-7,102,-5,.,94,i
CCOc1ccc2nc(N/C(N)=N/C(=S)Nc3cccc(C)c3)nc(C)c2c1,60*,66,.,-0.47,59,i
O=C(Nc1nccs1)NC(C(F)(F)F)C(F)(F)F,-3,94,-24,-0.4,99,i
COc1ccc(CCNc2nc(N3CCCCC3)nc(N3CCCCC3)n2)cc1OC,95*,43,38,-1.3,48,i
CC(=O)Nc1ccc2nc(C3CC3)n(Cc3ccc(Cl)cc3)c(=O)c2c1,84*,.,-13,.,.,i
O=C(Nc1ccc2c(c1)OCO2)C1CCN(C(=O)CSc2ncnc3ccccc23)CC1,79*,.,15,-0.46,.,i
SMILES,L major viab,HCT116 bCat-KO,Insulin prom inh,Ins promoter up,PTEN del growth,Autophagy HCS
CCc1nnc(NC(=O)CSc2nnc(Cc3ccccc3)o2)s1,-7,94,7,1.1,98,i
CNC(=S)N1CCC(NC(=O)c2ccco2)CC1,.,.,.,-0.42,.,.
COc1ccc(CSCC(=O)NN=C2CCN(C)CC2)cc1,-6,.,.,0.06,.,i
Cc1ccc(OCC(=O)N(c2ccccn2)C2CCCCC2)c(C)c1,87*,67,-17,-0.39,61,i
CC(=O)N(Cc1ccc(F)cc1)c1cccc(C)c1C,-1,.,.,0.11,.,i
COCCN1C(=O)/C(=C/c2ccc(N3CCCC3)cc2)SC1=S,0,.,.,.,.,+
O=C(NCCCN1CCOCC1)C1Cc2c(ccc3ccccc23)O1 (stereo unspecified),69*,.,4,0.7,.,i
O=C(CSc1nc2ncccc2[nH]1)c1ccc(F)cc1,3,94,.,-0.25,101,i
Cc1occc1C(=O)Nc1c(F)c(F)c(F)c(F)c1F,3,84,-27,.,83,i
Cn1c(=O)c2c(nc(SCCN3CCCCC3)n2Cc2ccccc2)n(C)c1=O,90*,93,.,-1.8,100,i
CNC(=O)CSc1nc2nn(-c3ccccc3)c(=O)c-2c2n1CCCCC2,-5,63,16,-0.13,56,i
CCCS(=O)(=O)Nc1ccc2cn[nH]c2c1,7,.,.,-1.1,.,i
CCN1CCN(c2cc(C)c3cc(NC(=S)NCc4cccs4)ccc3n2)CC1,99*,.,.,0.02,.,i
CCOc1ccc(NC(=O)CCC(=O)NNC(=O)COc2ccccc2C)cc1,-2,.,.,1.4,.,+
Clc1ccc2c(NNc3ccccc3Cl)ccnc2c1,-3,85,.,0.33,85,i
CCCNC(=S)NCc1ccc(Cl)cc1,-7,87,.,.,99,i
Fc1ccc2nc3[nH]c4ccccc4c3nc2c1,13,26,91*,-0.32,34,i
COc1ccccc1NC(=O)C1=C(C)NC(SCC(=O)Nc2ccc(C(=O)O)cc2)=C(C#N)C1c1cccs1 (stereo unspecified),.,.,.,0.13,.,.
N#CC(C(=O)NC1CC1)c1nc2ccccc2nc1N1CCCC1 (stereo unspecified),-4,86,25,1.8,94,i
CCOc1ccc(NC(=S)NC(=O)c2c(Cl)c(C)nn2C)c([N+](=O)[O-])c1,-3,88,-29,-0.48,95,i
CC(C)c1ccccc1-n1c(SCC(=O)N2CCN(c3ccccc3)CC2)nnc1-c1cccnc1,96*,56,6,-0.38,57,i
COc1cc2nc(SCC(=O)NC3CC3)n(CCC3=CCCCC3)c(=O)c2cc1OC,-4,.,56,.,.,i
O=C(CNCCC1=CCCCC1)Nc1ccc(N2CCCCCC2)cc1,85*,36,-22,-1.5,24,i
Cc1ccc(NC(=O)CSc2ccccn2)cc1S(=O)(=O)N1CCOCC1,1,.,74*,-0.98,.,i
CCOC(=O)Cn1cc(/C=C/[N+](=O)[O-])c2ccccc21,36,.,-21,0.07,.,i
O=C(C1CCCN(c2nnc(-n3cccc3)s2)C1)N1CCN(c2ccccc2)CC1 (stereo unspecified),0,76,.,1.4,75,i
O=C(CN1CCN(C/C=C/c2ccccc2)CC1)NCc1ccccc1,63*,.,.,-0.39,.,i
Cc1csc(NC(=O)c2cccn2C)n1,0,83,24,-0.27,69,i
O=C(c1cc2n(n1)C(C(F)(F)F)CC(c1ccco1)N2)N1CCc2ccccc2C1 (stereo unspecified),54*,94,61,-0.36,83,i
